Results as given in PMC5540273 (PLoS ONE, 2017).

How the values were obtained:
Details in all cases: concentration: 1 μM, replicates: in singlicate; n = 1
SgK110 = tested on: SgK110
TAK1 = tested on: T1, TAK1
T1 construct: gene MAP3K7

TAOK1 = tested on: TAOK1
TAOK2 = tested on: TAOK2
TAOK3 = tested on: TAOK3
TBK1 = tested on: TBK1
TEC = tested on: TEC
TESK1 = tested on: TESK1
TGFBR1 = tested on: TGFBR1
TGFBR2 = tested on: TGFBR2
TIE1 = tested on: TIE1
TIE2 = tested on: T2, TIE2
T2 construct: gene TEK

TLK1 = tested on: TLK1
TLK2 = tested on: TLK2
TNIK = tested on: TNIK
TNK1 = tested on: TNK1
TNK2 = tested on: TNK2
TNNI3K = tested on: TNNI3K
TRKA = tested on: T3, TRKA
T3 construct: gene NTRK1

TRKB = tested on: TRKB
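Further: KINOMEscan kinase panel screen.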

Compound | %Inh (SgK110) [%] | %Inh (TAK1) [%] | %Inh (TAOK1) [%] | %Inh (TAOK2) [%] | %Inh (TAOK3) [%] | %Inh (TBK1) [%] | %Inh (TEC) [%] | %Inh (TESK1) [%] | %Inh (TGFBR1) [%] | %Inh (TGFBR2) [%] | %Inh (TIE1) [%] | %Inh (TIE2) [%] | %Inh (TLK1) [%] | %Inh (TLK2) [%] | %Inh (TNIK) [%] | %Inh (TNK1) [%] | %Inh (TNK2) [%] | %Inh (TNNI3K) [%] | %Inh (TRKA) [%] | %Inh (TRKB) [%]
Cl.Cn1ccc(-c2cccc(Nc3ccnc4cc(-c5nccs5)ccc34)c2)n1 [GW525701] | 19 | 0 | 0 | 0 | 0 | 17 | 17 | 34 | 12 | 0 | 0 | 0 | 13 | 3 | 50 | 0 | 33 | 0 | 0 | 60
Oc1ccc2ncnc(Nc3ccc(OCc4ccccc4)cc3)c2c1 [GI262866] | 0 | 0 | 0 | 0 | 0 | 0 | 0 | 0 | 0 | 0 | 19 | 0 | 0 | 0 | 0 | 0 | 4 | 77 | 0 | 0
Cc1cccc(-c2nc(Nc3ccc4[nH]nnc4c3)c3ccccc3n2)n1 [GW867587] | 19 | 0 | 0 | 0 | 0 | 14 | 0 | 0 | 32 | 0 | 0 | 0 | 0 | 0 | 0 | 24 | 0 | 0 | 0 | 0
Fc1ccc(-c2ncn(CCCNCc3ccccc3)c2-c2ccncc2)cc1 | 12 | 29 | 5 | 0 | 0 | 25 | 8 | 6 | 0 | 10 | 23 | 0 | 26 | 0 | 12 | 0 | 13 | 0 | 38 | 3
FC(F)(F)c1cc(Nc2nccc(-c3c(-c4ccc(Cl)cc4)nn4ncccc34)n2)ccc1Cl [GW829351] | 23 | 0 | 0 | 2 | 0 | 2 | 0 | 0 | 21 | 0 | 0 | 0 | 0 | 0 | 12 | 21 | 0 | 0 | 0 | 0
Cl.c1ccc(Cn2ncc3cc(Nc4ncnc5ccccc45)ccc32)cc1 [GW273749] | 0 | 0 | 0 | 0 | 0 | 23 | 0 | 0 | 6 | 0 | 0 | 0 | 15 | 0 | 0 | 0 | 12 | 0 | 0 | 0
CN1CCC(n2cnc(-c3ccc(F)cc3)c2-c2ccnc(NC3CCNCC3)n2)CC1 [SB-229482] | 0 | 34 | 0 | 0 | 0 | 0 | 0 | 7 | 28 | 16 | 0 | 0 | 11 | 0 | 1 | 16 | 0 | 0 | 17 | 26
Nc1nccc2scc(-c3ccc4c(c3)CCN4C(=O)Cc3cc(F)ccc3F)c12 [GSK2587663] | 0 | 0 | 0 | 0 | 0 | 6 | 0 | 18 | 19 | 0 | 54 | 1 | 4 | 0 | 0 | 0 | 23 | 4 | 0 | 42
C[C@@H]1CCN(C(=O)CO)C[C@@H]1N(C)c1ncnc2[nH]ccc12 | 0 | 27 | 0 | 0 | 0 | 1 | 3 | 12 | 7 | 4 | 3 | 2 | 0 | 0 | 6 | 62 | 0 | 0 | 15 | 10
Fc1cccc(COc2ccc(Nc3ncnc4cc[nH]c34)cc2Cl)c1 | 0 | 8 | 0 | 0 | 0 | 4 | 18 | 0 | 9 | 0 | 0 | 5 | 25 | 12 | 11 | 0 | 27 | 5 | 2 | 17
CCn1c(-c2ccncc2)nc2cnccc21 [SB-735216] | 0 | 20 | 15 | 13 | 18 | 17 | 7 | 24 | 0 | 0 | 0 | 12 | 0 | 0 | 0 | 1 | 13 | 0 | 27 | 41
